A selection: hits, their analogues and other compounds. The true share with any hit is near 11%.
FBPA coupling cs: counter-screen for Giardia aldolase inhibitors: coupling enzyme system | coupling enzyme system counterscreen, AmpLite Red fluorescence | activity change, negative = inhibition, % at 58.2 µM, hits read low | 290,000 compounds, 0.67% hits; in the data active = activity change below about -30%
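Final compound at 57.5 uM, incubated 10 min at RT with coupling enzyme reagent (glyceraldehyde-3-phosphate), then 20 min with substrate and AmpLite Red detection. Fluorescence read at 525/598 nm; tests interference with the coupling assay, not aldolase inhibition.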
G9a block: G9a (human) methyltransferase inhibition. G9a H3K9 monomethylation, AlphaScreen, 2 h. Q96KQ7. AID 504332. Potency, µM (titrated, usually from 102 µM), for the others: top-dose activity, negative = inhibition, actives largely listed as inhibitors. 350,000 compounds, 8.8% hits; also: potency is read from the fitted curve at half-maximal effect; nearly all actives have a fitted effect of over 75% in size
Target sequence (Q96KQ7 913-1193 limits assumed): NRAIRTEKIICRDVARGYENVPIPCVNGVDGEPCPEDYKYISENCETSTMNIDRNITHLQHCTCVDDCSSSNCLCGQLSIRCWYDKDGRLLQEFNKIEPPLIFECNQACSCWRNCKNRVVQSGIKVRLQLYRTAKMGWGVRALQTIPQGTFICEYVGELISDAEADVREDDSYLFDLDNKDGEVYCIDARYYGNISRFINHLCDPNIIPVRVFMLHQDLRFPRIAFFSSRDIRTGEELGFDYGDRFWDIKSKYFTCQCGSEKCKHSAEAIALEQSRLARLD
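Chemiluminescent proximity detection of H3K9 monomethylation, read after 10 min bead incubation in the dark. Reaction: 20 nM G9a, 500 nM biotin-H3K9 peptide, 20 uM SAM cofactor, 2 h, room temperature, following 15 min enzyme-compound preincubation.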
Tau fluor cs: counter-screen for tau fibril formation inhibitors; 280,000 compounds, 0.93% hits; tau K18 P301L Alexa594 fluorescence, heparin fibrillization; AID 1463; Potency, µM (series often up to 57.7 µM), for the others: top-dose activity change, negative = decrease; also: potency is read from the fitted curve at half-maximal effect; nearly all actives have a fitted effect of over 55% in size
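Human tau K18 P301L (15 uM unlabeled, 0.24 uM Alexa 594-labeled) in 100 mM sodium acetate pH 7 with 20 uM heparin, 6 hr at 37 C. ThT 30 uM added, 1 hr ambient; Alexa 594 FP and total fluorescence read at 555/632 nm.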
Tau FP inhib: blocks human tau fibril formation measured by polarization | K18 P301L tau heparin fibrillization, Alexa594 FP, 6 h | Potency, µM (highest dose often 57.7 µM), inactives show at the top dose activity, negative = inhibition, most hits filed as inhibitors | 280,000 compounds, 0.39% hits | AID 1468; also: potency is read from the fitted curve at half-maximal effect; nearly all actives have a fitted effect of over 55% in size
Target sequence (P10636 561-689 P618L limits assumed): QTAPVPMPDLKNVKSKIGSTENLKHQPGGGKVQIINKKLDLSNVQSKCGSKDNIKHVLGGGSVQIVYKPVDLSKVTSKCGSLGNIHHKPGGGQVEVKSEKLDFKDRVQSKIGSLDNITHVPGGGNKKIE
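FP of Alexa 594-tau after heparin (20 uM) induction. Substrate: human K18 P301L, 15 uM unlabeled, 0.24 uM labeled. Buffer 100 mM sodium acetate pH 7. 6 hr, 37 C.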
Tau fibril ThT: blocks human tau fibril formation measured by thioflavin T; P10636; AID 1460; recombinant tau K18 P301L, heparin-induced fibrillization, ThT fluorescence; Potency, µM (top dose mostly 57.4 µM), inactives show at the top dose activity, negative = inhibition, most hits filed as inhibitors; 270,000 compounds, 2.1% hits; also: potency is read from the fitted curve at half-maximal effect; nearly all actives have a fitted effect of over 55% in size
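Using a mix of unlabeled (15 uM) and Alexa 594-labeled (0.24 uM) tau K18 P301L, heparin-triggered fibrillization over 6 hr at 37 C was scored by ThT fluorescence.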
Sfp PPTase inh: Sfp phosphopantetheinyl transferase inhibition; 310,000 compounds, 3.5% hits; Potency, µM, for the others: largest response in the series, negative = inhibition, usual class: inhibitors; AID 1490; Biochemical Sfp PPTase activity, qHTS;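 also: the enzyme is Sfp with the accession as filed and its product quenches rhodamine fluorescence; potency is read from the fitted curve at half-maximal effect; 0% = enzyme reaction without inhibitor and -100% = no enzyme wells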
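Compounds were incubated with enzyme (final 15 nM) for 15 min at room temperature before substrate addition started the reaction. Fluorescence at 525 nm excitation, 598 nm emission was recorded immediately and after 30 minutes.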
Active calls of the source: *; u = inconclusive; x = no result shown; [ ] = remark or other dose. Unless noted, calls follow the shape of the dose curve; as a rule, active = well fitted curve in the direction sought with a large enough effect; inconclusive = small, poorly fitted or top-dose-only effect, or another doubt; inactive = no such curve, though single readings can be large; an effect the other way counts as inactive or inconclusive. Unless noted, % is scaled to controls: 0 for no effect and ±100 for the full control effect.

SMILES | FBPA coupling cs | G9a block | Tau fluor cs | Tau FP inhib | Tau fibril ThT | Sfp PPTase inh
Cc1cccc(C2=N[C@@H](Cc3ccccc3)CO2)c1 | 1 | 6% | -20%[126 µM] | 0%[126 µM] | -19%[126 µM] | -10%
O=Cc1cc(N=Nc2ccccc2Cl)ccc1O | 9 | 10µM* | u | u | 13µM* | -14%
CC(=O)Nc1cccc(/C(C)=N/NC(=O)c2ccc3c(c2)OCO3)c1 | 1 | -31% | 10% | 0% | -13% | 1%
COc1ccc(CCNC(=O)C2CCCN(S(=O)(=O)c3ccc(F)cc3)C2)cc1OC (centres undefined) | x | x | x | x | x | 7%
COc1ccc2ccc(O)c(CN(C)CC(=O)Nc3ccccc3C(F)(F)F)c2c1 | -11 | 7.9µM* | x | x | x | -9%
CC(=O)c1ccc(-n2c(-c3cc(-c4ccco4)[nH]n3)n[nH]c2=S)cc1 | 0 | u | -18% | -2% | u | 50µM*
COc1ccc(C(=O)N2CCCC(Nc3ccc(C)c(C)c3)C2)cc1 (centres undefined) | x | -24% | x | x | x | 0%
COc1cc(SC)ccc1C(=O)Nc1ccc(S(=O)(=O)Nc2nccc(C)n2)cc1 | x | -14%[59 µM] | -3% | -10% | -3% | x
COc1ccccc1OCCCCN1CCCCC1 | 1 | 25% | x | x | x | 9%
O=C(O)C[C@@H]1C(=O)O[C@@H]2C(COC(=O)c3cc(O)c(O)c(O)c3)O[C@@H](OC(=O)c3cc(O)c(O)c(O)c3)[C@@H](OC(=O)c3cc(O)c(O)c4c3[C@H]1[C@H](O)C(=O)O4)[C@H]2OC(=O)c1cc(O)c(O)c(O)c1 (some centres undefined) | -23 | u | u | -17% | u | 45µM*
COC(=O)c1cc(Cn2nc(C(=O)O)c3ccccc3c2=O)oc1C | -3 | -3% | x | x | x | 5%
COc1ccc(NC(=O)CN2C(=O)C(=O)c3ccccc32)c(OC)c1 | x | 4%[59 µM] | -13% | -3% | u | x
CSC1=N/C(=C\c2ccccc2F)C(=O)S1 | -1 | 45µM* | -10% | -4% | -16% | 56µM*
COC(=O)c1c(Cl)c2n3ccccc3c(C)c(-c3ccccc3)c-2c1C(=O)OC | -19 | 8.9µM* | u | u | 7.9µM* | -28%
Cc1ccc(C(=O)C2=C(O)C(=O)N(Cc3ccccc3)C2c2cccnc2)o1 (centres undefined) | 3 | 50µM* | 0% | 1% | -6% | -9%
CCOC(=O)c1sc(NC(=O)c2cc(-c3ccc(C)cc3)nc3ccccc23)c(C#N)c1C | 5 | 5.6µM* | -26% | u | u | 20µM*
CN(C)S(=O)(=O)N(CC(=O)Nc1ccc(C(F)(F)F)cc1)c1ccccc1 | x | 10%[59 µM] | u | u | -8% | x
Cc1nc(-c2ccccc2)sc1-c1ccc(SCC(=O)NCc2ccc(F)cc2)nn1 | x | -5%[59 µM] | -5% | -3% | 4% | x
Cc1cccc(CC2CC(=O)N(c3ccc([N+](=O)[O-])cc3)C2=O)c1 (centres undefined) | 1 | -5% | x | x | x | 9%
COc1ccc(CCNC(=O)Cn2nc(-c3ccc(Cl)cc3)ccc2=O)cc1OC | x | -4%[59 µM] | -7% | -6% | -2% | x
Cc1ccc(CN2CCCn3nc(C(=O)NCc4ccc(N(C)C)cc4)cc3C2=O)cc1 | x | 14µM* | 1% | 7% | 1% | x
CC1=C(C)C(=O)N(c2ccccn2)C1=O | 1 | 9% | 5% | -1% | -2% | 18%
Cc1ccc(CN2C(=O)c3ccccc3Sc3ccc(C(=O)OCc4ccco4)cc32)cc1 | x | 5%[59 µM] | -1% | 1% | 2% | x
CCN(CC)C(=O)C1CCN(Cc2ccc(OCc3ccccc3)cc2)CC1 | 0 | 10µM* | x | x | x | -7%
CCc1c(C)c2ccc(O)c(CN3CCN(c4ccc(F)cc4)CC3)c2oc1=O | x | -7%[59 µM] | -2% | 2% | -6% | x
CCOC(=O)C1CCN(C(=O)c2nn(-c3ccc(OC)cc3)c(=O)c3c2c2ccccc2n3C)CC1 | x | -1%[59 µM] | -21% | -5% | -20% | x
Nc1ccc(N2CCN(CCCCN3C(=O)C4CCCN4C3=O)CC2)cc1 (centres undefined) | -27 | 10µM* | u | u | 14µM* | -8%
CCCCN(C)c1nc(-c2ccco2)c2c(c1C#N)CC(C)(C)OC2 | 4 | 45µM* | -7% | -7% | u | 35µM*
CCN(C(=S)NC(=O)CCc1ccccc1)c1ccccc1 | 3 | 8.9µM* | -10% | -3% | -11% | -25%
CC1CCC(NC(=O)COC(=O)c2cccnc2Cl)CC1 (centres undefined) | x | 17%[2.33 µM] | x | x | x | x
